Most compounds without a hit are left out; they make up all but 19% or so of the library.
TDP1 cell noCPT: qHTS for Inhibitors of human tyrosyl-DNA phosphodiesterase 1 (TDP1): qHTS in cells in absence of CPT | DT40 Tdp1-/- hTDP1 cells, no CPT, ATP luminescence, 48 h | Potency, µM (highest dose often 46.2 µM), inactives show at the highest dose activity change, negative = growth inhibition, hits mostly inhibitors | actives 15% (n = 420,000) | AID 686978, 2013; further: potency means the concentration at half of the fitted maximal effect; nearly all actives have a fitted effect of over 55% in size
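No-CPT arm: Tdp1-/-;hTDP1 DT40 cells (400/well) plus compounds, incubated ≥48 hr at 37 °C. Readout CellTiter-Glo luminescence.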
TDP1 cell CPT: DT40-hTDP1 cell growth loss with CPT | chicken DT40 Tdp1-/-;hTDP1 cells + 20 nM CPT, ATP luminescence, 48 h | Potency, µM (series often up to 46.2 µM), for inactives: at the top dose activity change, negative = growth inhibition, most hits filed as inhibitors | actives 12% (n = 420,000); further: potency means the concentration at half of the fitted maximal effect; nearly all actives have a fitted effect of over 55% in size
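Chicken DT40 Tdp1-/- cells complemented with human TDP1, 400 cells/well, exposed to compounds plus 20 nM camptothecin for at least 48 h at 37 C; viability read as ATP content by CellTiter-Glo luminescence.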
IL1B secr inh: blocks inflammasome-driven IL-1 beta release; THP-1 LPS/ATP IL-1B secretion, AlphaLISA, 16 h; hits give low values; activity change, % at 57.5 µM; actives 4.7% (n = 360,000); AID 743279; in the data active means activity change below about -50%; inconclusive means mostly about -30% to -49%
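Secreted IL-1B measured by AlphaLISA bead assay after 16 h compound exposure of THP-1 cells; compounds (final up to 57.5 uM) added 1 h before LPS (250 ng/mL) and ATP (1.25 mM) stimulation; lower signal means less secretion.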
HT1080 IDH1KD tx: HT-1080 IDH1 knockdown cell toxicity (counter line); HT-1080 IDH1 knockdown viability, ATP luminescence, 48 h; Potency, µM (doses to about 46.1 µM), inactives show top-dose activity, negative = toxicity, hits mostly cytotoxic; actives 2% (n = 360,000);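 further: potency means the concentration at half of the fitted maximal effect; 0% = DMSO wells and -100% = cell-free medium wells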
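HT-1080-IDH1KD cells (IDH1 knocked down), 750/well in RPMI with 5% FBS, treated with compound 48 h at 37 degrees C. Viability by CellTiter-Glo luminescence, normalised to DMSO and no-cell wells; concentration-response curves classed.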
HT1080-NT tox: kills 2HG-producing HT-1080-NT fibrosarcoma cells; HT-1080-NT fibrosarcoma viability, CellTiter-Glo ATP luminescence, 48 h; Potency, µM (titrated, usually from 46.1 µM), without a hit: at the top dose activity, negative = less viability, most hits filed as cytotoxic; actives 1.6% (n = 360,000);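 further: NT is the 2HG producing partner of a matched IDH1 knockdown line; potency means the concentration at half of the fitted maximal effect; 0% = DMSO-treated cells and -100% = media-only wells without cells; nearly all actives have a fitted effect of over 55% in size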
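Viability by CellTiter-Glo luminescence after 48 h compound exposure at 37C of HT-1080-NT cells (750/well, RPMI, 5% FBS). % activity scaled between DMSO wells and medium-only wells, then curve-fitted and categorized by curve class.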
Numbers without * were called inactive; ? = inconclusive; nt = no result shown; [ ] = remark or other dose. Unless noted, the call rests on the fitted dose curve; in most records, active means well fitted curve in the direction sought with a large enough effect; inconclusive means small, poorly fitted or top-dose-only effect, or another doubt; inactive means no such curve, though single readings can be large; an effect the other way counts as inactive or inconclusive. Unless noted, on the % scale 0 is the no-effect control and ±100 the full control effect.

SMILES | TDP1 cell noCPT | TDP1 cell CPT | IL1B secr inh | HT1080 IDH1KD tx | HT1080-NT tox
CC1CCc2nc(NC(=O)C3COc4ccccc4O3)sc2C1 (stereo unspecified) | 21µM* | 16µM* | -18 | 4% | -17%
O=C(C1=C[C@H](c2ccccc2)C[C@H](OCc2ccc(CO)cc2)O1)N1CCOCC1 | -9% | 5% | -3 | 14% | 9%
N#C/C(=C\c1coc2ccccc2c1=O)C(N)=S | 15µM* | ? | 4 | -14% | -1%
O=C(Nc1ccc(F)c(F)c1)C1CCN(S(=O)(=O)c2cccc3nonc23)CC1 | ? | ? | ? | -14% | ?
CCCc1c(C(=O)N/N=C/c2ccccc2C(F)(F)F)nnn1-c1nonc1N | -8% | -19% | 0 | -7% | -1%
COC(=O)Cc1ccc(NC(=S)N2CCN(c3cccc(O)c3)CC2)cc1 | 13µM* | 16µM* | ? | -7% | 0%
O=C(CN1CCCc2ccccc21)N/N=C/c1ccccc1O | 4.1µM* | -99% | 40 | ? | -21%
O=C(/C=C\Nc1ccccn1)c1ccc(Cl)cc1 | ? | ? | -3 | -1% | 1%
COC(=O)c1cccc2c1-c1ccccc1/C2=N/O | 13µM* | 16µM* | -22 | ? | ?
O=C(Nc1ccc(Cl)cc1Cl)c1cnn2c1NC(=C1CC1)C=C2C(F)F | -29% | -8% | nt | nt | nt
COc1cccc(C(=O)C2CCCN(Cc3cccc(-n4nc(C)cc4C)c3)C2)c1 (stereo unspecified) | ? | ? | 16 | -21% | -15%
O=C1c2cc3c(cc2CCC1c1ccc2c(c1)OCO2)OCO3 (stereo unspecified) | ? | -26% | -9 | 1% | 2%
Nc1ncc(Br)cc1S(=O)(=O)NCCC(=O)NCCc1ccc(Cl)cc1 | -3% | -29% | 16 | -21% | -13%
CC(NC(=O)c1cc(COc2ccccc2)on1)c1nccs1 (stereo unspecified) | -20% | ? | 12 | 6% | 1%
Cc1ccc(OCCCCCCN2CCNCC2)cc1 | 21µM* | 18µM* | -90* | ? | ?
C/C(CCc1oc2ccccc2c1-c1ccc(C)o1)=N/O | 18µM* | ? | -17 | ? | -26%
Oc1ccc(N2CCN(C(c3cccnc3)c3nnnn3Cc3ccccc3)CC2)cc1 (stereo unspecified) | 18µM* | ? | 5 | 8%[9.24 µM] | -1%
Cc1cc2c(c(C)c1CCO[C@@H]1O[C@H](CO)[C@@H](O)[C@H](O)[C@H]1O)C(=O)[C@@H](C)[C@@H]2O | 5.2µM* | 2.9µM* | -8 | 8% | -1%
O=C(c1cc(C2CCCCN2S(=O)(=O)c2ccc(F)cc2F)on1)N1CCOCC1 (stereo unspecified) | -17% | -1% | 30 | 6% | 4%
Cc1sc(-n2cccc2)c(C(C)NC(=O)Nc2cccc(C(F)(F)F)c2)c1C (stereo unspecified) | 21µM* | ? | nt | nt | nt
COCCN(C(=O)c1ccco1)c1nc(-c2ccc(OC)cc2)cs1 | 16µM* | 26µM* | 24 | 1% | -2%
Nc1c(Br)c(=O)[nH]c(=O)n1-c1ccc(F)cc1 | 23µM* | -99% | 2 | -2% | 6%
COc1ccc2c(c1)c(CC(=O)Nc1ccc(C(C)=O)cc1)c(C)n2C(=O)c1ccc(Cl)cc1 | 16µM* | 21µM* | -5 | -5% | 0%
O=C(NC(=S)Nn1cnnc1)c1ccccc1Br | -23% | -2% | -8 | 7% | -6%
C=C(C)COc1ccc(-c2nc(N)ncc2Oc2ccccc2OC)c(O)c1 | ? | ? | -62* | ? | ?
SMILES | TDP1 cell noCPT | TDP1 cell CPT | IL1B secr inh | HT1080 IDH1KD tx | HT1080-NT tox
N/C(=N\OC(=O)COc1ccccc1Cl)c1ccccn1 | 1% | 7% | -14 | 20% | 3%
O=C1c2ccccc2S(=O)(=O)c2cc(N3CCN(c4ccccc4)CC3)ccc21 | 16µM* | ? | 9 | -1% | 5%
CN1CCN(c2ccnc(-c3ccc(N(C)C)cc3)n2)CC1 | 23µM* | 23µM* | nt | nt | nt
O=C(Nc1ccc(O)cc1)c1cc2ccccc2c(=O)s1 | 16µM* | ? | -27 | ? | -27%
O=[N+]([O-])c1ccc(Oc2cccnc2)c([N+](=O)[O-])c1 | 5.8µM* | 4.1µM* | -112* | ? | ?
COc1cc(Cl)ccc1OC1(C)CCN(Cc2cccn2-c2nccs2)C1 (stereo unspecified) | 21µM* | 12µM* | -19 | ? | ?
COc1ccc(C)cc1NC(=O)CN1CCN(S(=O)(=O)c2ccc(C(C)C)cc2)CC1 | 16µM* | ? | -17 | 2% | 0%
Cc1ccc(N(C(C)C(=O)Nc2ccc3c(c2)OCO3)S(C)(=O)=O)cc1 (stereo unspecified) | 21µM* | 13µM* | -4 | 13% | 13%
CC(OCCN1CCCC1)(c1ccc(F)cc1)c1ccc(F)cc1 | ? | ? | -59* | -27% | -26%
C=C(/C=C/c1ccc(N(C)C)cc1)c1nc2ccccc2s1 | 0.11µM* | 0.089µM* | nt | nt | nt
C=CCNc1ncnc2c1ncn2[C@H]1CN(CCOC)C[C@@H](CO)O1 | -17% | -12% | 12 | 13% | ?
COc1ccccc1-n1c(=O)c2c3c(sc2n(C)c1=O)CN(C(C)=O)CC3 | -3% | 13% | nt | nt | nt
COC(=O)Cc1ccc(NC(=S)N2CCN(c3ccc(OC)cc3)CC2)cc1 | ? | -19% | 1 | 16% | 6%
COc1ccccc1NS(=O)(=O)c1cc(N/C(=N/S(=O)(=O)c2ccccc2)c2ccc(F)cc2)ccc1Cl | 21µM* | nt | ? | -13% | -10%
O=C(NCc1ccc2c(c1)OCO2)c1ccc(Br)cc1 | -20% | 0% | -3 | -2% | -20%
Cc1cnc(C(=O)Oc2ccc(-c3ccccc3)cc2)cn1 | -13% | -24% | 3 | 7% | 6%
COC(=O)CC1Oc2ccc(C)cc2-n2cc(-c3ccc(C)cc3)nc21 (stereo unspecified) | 13µM* | 16µM* | nt | nt | nt
CCc1cccc2c(C(=O)COC(=O)c3ccccc3)c[nH]c12 | -26% | -24% | -6 | -1% | 0%
CN(O)/C=C1\C(=O)Nc2ccccc21 | -31% | -9% | 18 | -12% | -6%

Screens from PubChem.
